For 69 molecules, AC50 and activity, negative = inhibition results are on record in PubChem BioAssay AID1851 (National Center for Advancing Translational Sciences (NCATS), 2009).

About 2,600 (16%) of roughly 16,000 compounds were called active. Another 20% or so got no clear call; they are omitted. Not all results are given here. Unmarked numbers belong to inactive results. Calls come from the whole dose curve; as a rule, active = well fitted curve in the direction sought with a large enough effect; inconclusive = small, poorly fitted or top-dose-only effect, or effect the other way; inactive = no such curve, though single readings can be large or run the other way.
% is set by controls: 0 for no effect and ±100 for the full control effect.

Sequence of Cytochrome P450 2D6 (Homo sapiens) (P10635 whole entry, looked up): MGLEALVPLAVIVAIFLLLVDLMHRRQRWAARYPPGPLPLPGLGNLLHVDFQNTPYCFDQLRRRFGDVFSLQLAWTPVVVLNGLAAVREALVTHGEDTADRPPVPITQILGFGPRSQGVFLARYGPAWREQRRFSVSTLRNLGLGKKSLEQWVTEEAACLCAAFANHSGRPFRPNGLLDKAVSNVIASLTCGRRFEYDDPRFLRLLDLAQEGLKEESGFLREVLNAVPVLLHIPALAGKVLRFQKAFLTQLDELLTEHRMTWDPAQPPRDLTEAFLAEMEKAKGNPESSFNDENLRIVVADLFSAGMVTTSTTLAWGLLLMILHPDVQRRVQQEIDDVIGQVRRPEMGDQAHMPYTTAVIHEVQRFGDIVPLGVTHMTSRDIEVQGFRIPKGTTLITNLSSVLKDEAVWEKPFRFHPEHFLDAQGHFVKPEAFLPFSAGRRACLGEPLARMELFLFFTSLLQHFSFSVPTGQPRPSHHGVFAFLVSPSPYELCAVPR

This test concerns the target Cytochrome P450 2D6 (Homo sapiens) (UniProt P10635). Description: Cytochrome panel assay with activity outcomes. Conditions: recombinant CYP, pro-luciferin dealkylation, luminescence, p450-cyp2d6; series mostly up to 57.1 µM.
In the case of `NC(=NC1C2CC3CC(C2)CC1C3)Nc1ccc(I)cc1` (centres undefined), the AC50 – broadly, the concentration at which the activity in the assay is half-maximal – was 0.0398 µM (active). In the case of `CC1=NN(c2ccccc2)C(=O)/C1=C\c1c(C)[nH]n(-c2ccccc2)c1=O`, the AC50 result was “inactive”. Consider `CN(C)c1ccc(-c2cc(-n3ccnc3)ncn2)cc1`, for which the AC50 was 7.94 µM (active). Same read-out and setting: the same measure for `Cc1ccc(N(C(=O)C(F)(F)F)C(C(=O)NC2CCCCC2)c2cccs2)cc1C` (centres undefined): “inactive”; for `O=C(Nc1ccc(F)cc1Cl)c1ccc2c(=O)n3c(nc2c1)CCCCC3`: “inactive”; for `CN(C)c1ccc(/C=C2\SC(=S)N(Nc3ncc(C(F)(F)F)cc3Cl)C2=O)cc1`: “inactive”. Same read-out and setting: as for `COC(=O)N1CCC2(CCCN(C(c3ccccc3)c3ccccc3)C2)CC1`, the figure is 10 µM (active); as for `O=c1[nH]c2cc(Cl)ccc2c(O)c1-c1cccc(Oc2ccccc2)c1`, 6.31 µM (active); as for `Cc1cnc(CNc2nc(-c3ccc(C(=O)N(C)C)cc3)nc3ccccc23)cn1`, “inactive”. Same read-out and setting: as for `Cc1noc(C)c1-c1ccc2ncnc(NCc3cccs3)c2c1`, the figure is 20 µM (active).

Consider `CC1(C)S[C@@H]2[C@H](NC(=O)[C@H](C(=O)O)c3ccsc3)C(=O)N2[C@H]1C(=O)O`, for which the AC50 entry is “inactive”. Take `CCN(CC)C(=O)Cn1cnc([N+](=O)[O-])n1`: the AC50 result was “inactive”. With `CC(=O)N1CCC2(CC1)CN(C(=O)Nc1cccc(C#N)c1)C2`, the AC50 result was “inactive”. For the molecule `COc1cccc(Cn2c(=O)c(-c3cccc(C#N)c3)nc3cnc(N4CCN(C)CC4)nc32)c1`, the AC50 result is “inactive”. Consider `CO[C@H]1COC(=O)C/C=C\[C@H](C)[C@@H](OC)COC(=O)[C@H](Cc2ccccc2)NC(=O)C/C=C\[C@@H]1C`, for which the activity, negative = inhibition was -13.7% [at 11.4 µM]. `O=C(O)Cc1sc(-c2ccc(Cl)cc2)nc1-c1ccccc1`: the AC50 entry was “inactive”.

Turning to `O=c1c(-c2ccc(F)cc2)nc2cnc(Nc3ccccc3)nc2n1Cc1cccs1`, the AC50 result was “inactive”. Take `CN(Cc1ccco1)c1ncncc1-c1ccc2c(c1)OCO2`: the AC50 was 1.26 µM (active). For `Cn1cc(/C=N/n2cnc3sc4c(c3c2=O)CCCC4)c2ccccc21`, the AC50 entry was “inactive”. With `CC(C)CNc1nc(N)[nH]c(=O)c1NC=O`, the activity, negative = inhibition was -2.42% [at 11.4 µM].

With `Cc1ccnc(NS(=O)(=O)c2ccc(N)cc2)n1`, the AC50 result is “inactive”.

Consider `Cc1cc(/C=C(/C#N)C(=O)Nc2ccccc2)c(C)n1-c1cccnc1`, for which the AC50 result was “inactive”. With `CN1CCN(c2nc(-c3cccnc3)nc3ccccc23)CC1`, the AC50 is 10 µM (active). As for `Cc1cc(C)c(C)c(S(=O)(=O)ON2C(=O)c3ccccc3C2=O)c1C`, the AC50 result was “inactive”. Consider `CCN(CC)C(=S)SSC(=S)N(CC)CC`, for which the AC50 result was “inactive”. The same measure, in the same setting: the same measure for `CCOC(=O)c1c(C)nc2c(c1-c1ccccc1)C(=O)CCC2`: “inactive”.

Turning to `Cc1ccc(S(=O)(=O)N(CC(=O)N/N=C/c2ccc(F)cc2)c2cccc3cccnc23)cc1`, the AC50 entry is “inactive”.

For `Cc1ccc(N=Nc2ccc(N)cc2C)c(S(N)(=O)=O)c1`, the activity, negative = inhibition is 3.5% [at 11.4 µM]. Take `O=C(O)c1ccccc1-c1ccccc1C(=O)Nc1ccccc1`: the AC50 result was “inactive”. In the case of `CC(C)(Oc1ccc([C@@H]2CC2(Cl)Cl)cc1)C(=O)O`, the AC50 result is “inactive”. With `CN1C(=O)C(CC(N)=O)N(NC(=O)c2ccc(Cl)cc2)C1=S` (centres undefined), the AC50 result is “inactive”. In the case of `O=C(c1ccncc1)N1CCC2(CC1)CN(c1ccccc1)C2`, the AC50 is 7.94 µM (active). Still for that read-out and setting: the same measure for `CN(Cc1ccco1)c1ncnc2ccc(-c3ccccc3C(F)(F)F)cc12`: 10 µM (active); for `O=c1c(-c2ccccc2)nc2cnc(N3CCNCC3)nc2n1-c1ccccc1`: “inactive”. On the same count and under the same terms, as for `Cc1ccc(NC2c3ncccc3C(=O)N2Cc2ccc(F)cc2)cc1` (centres undefined), the entry is “inactive”; as for `Cc1ccc(-c2nc3ccccc3s2)cc1NC(=S)NC(=O)c1ccccc1`, “inactive”. Same read-out and setting: the same measure for `O=C(Nc1ccc(C(=O)Nc2ccc(C(=O)Nc3ccc(S(=O)(=O)O)c4cc(S(=O)(=O)O)cc(S(=O)(=O)O)c34)cc2)cc1)Nc1ccc(C(=O)Nc2ccc(C(=O)Nc3ccc(S(=O)(=O)O)c4cc(S(=O)(=O)O)cc(S(=O)(=O)O)c34)cc2)cc1`: “inactive”. `CC(=O)NCCNc1ncnc2ccc(-c3ccc4c(c3)OCO4)cc12`: the concentration at half-maximal activity (AC50) was 10 µM (active). On to `COc1ccc(C(=O)N2CCC3(CCN(C(=O)Nc4cccc(F)c4)CC3)CC2)cc1`, for which the AC50 result was “inactive”. Consider `Cn1c(=O)c2c(ncn2C[C@@H](O)CO)n(C)c1=O`, for which the activity, negative = inhibition is 0.0743% [at 25.6 µM]. Take `O=C(CCc1ccccc1)Nc1nncs1`: the AC50 is 14.1 µM (active). As to `COc1ccc(C(=O)n2nc(-c3ccccc3)nc2SC)cc1`, the AC50 result was “inactive”.

Take `CCNc1ncc2nc(-c3ccccc3)c(=O)n(CCC#N)c2n1`: the AC50 was 0.501 µM (active). Regarding `CCOC(=O)C1=C(CSc2nc3ccccc3s2)NC(=O)NC1c1cc(C)ccc1C` (centres undefined), the AC50 result is “inactive”. As to `CC(=O)c1cccc(NC(=O)CSCc2ccccc2)c1`, the AC50 is 14.1 µM (active).

Take `NC(N)=N/N=C(\c1ccc(Cl)cc1)C1CC1`: the activity, negative = inhibition was 1.81% [at 11.4 µM].

As for `COC(=O)C(C)(C(=O)OC)c1ccc([N+](=O)[O-])cn1`, the AC50 entry was “inactive”. As to `O=C(NCCNC[C@@H](O)COc1ccc(O)cc1)N1CCOCC1`, the AC50 entry is “inactive”. As to `CCN(CC)C(=O)Cn1cc(/C=C(\C#N)C(=O)N2CCN(c3ccccc3)CC2)c2ccccc21`, the AC50 entry was “inactive”. `Nc1nc(Br)c2c(F)cccc2c1-c1ccc(F)cc1`: the AC50 result is “inactive”. Take `O=C(NNC(=O)c1cc2cc3ccccc3nc2s1)c1cccc(C(F)(F)F)c1`: the AC50 result was “inactive”. Still for that read-out and setting: as for `COc1ncc2ncc(=O)n(CCC#N)c2n1`, the entry is “inactive”; as for `CC(=O)NC1(c2cccc(F)c2)CCN(CC(=O)NC(C)C)CC1`, “inactive”. For `O=c1c(-c2cccs2)nc2cnc(Oc3ccccc3)nc2n1Cc1cccs1`, the AC50 result was “inactive”. With `CO[C@H]1C=CO[C@]2(C)Oc3c(C)c(O)c4c(O)c(c5c(c4c3C2=O)NC2(CCN(CC(C)C)CC2)N=5)=NC(=O)C(C)=CC=C[C@@H](C)[C@@H](O)[C@@H](C)[C@@H](O)[C@@H](C)[C@@H](OC(C)=O)[C@@H]1C`, the AC50 result is “inactive”. Still for that read-out and setting: the same measure for `CCCC(=O)NNC(=O)CCC(=O)NCc1ccccc1`: “inactive”; for `Cc1ccc(OCC(=O)NNC(=O)C2CCN(c3ncccn3)CC2)cc1`: “inactive”; for `Cc1c(-n2cc(C(=O)c3cc(Cl)ccc3O)cc(C#N)c2=O)c(=O)n(-c2ccccc2)n1C`: “inactive”. Turning to `COc1ccc(/C=C(\C#N)C(=O)NCC2CCCO2)cc1OC` (centres undefined), the AC50 entry is “inactive”. On the same count and under the same terms, the same measure for `Cc1ccc2nc(N3CCN(S(=O)(=O)c4ccc5c(c4)OCCO5)CC3)c(C#N)cc2c1`: “inactive”; for `COc1ccc(N2C(=O)NC(NC(=O)c3ccncc3)(C(F)(F)F)C2=O)cc1` (centres undefined): “inactive”.

For `CCOC(=O)c1cc(-c2ccccc2)sc1NC(=O)C(C)(C)C`, the AC50 entry is “inactive”. `COC(=O)Cn1cc(/C=N/NC(=O)c2ccc(C#N)cc2F)c2ccccc21`: the AC50 entry is “inactive”.

In the case of `O=C(Cc1ccccc1)NC(=S)Nc1cc(C(F)(F)F)ccc1Cl`, the AC50 entry is “inactive”. On the same count and under the same terms, as for `O=C(NC(=S)Nc1ccc(C(=O)N2CCOCC2)cc1)c1ccc([N+](=O)[O-])cc1`, the entry is “inactive”; as for `COc1ccccc1CN1C(=O)c2ccncc2C1=O`, “inactive”. With `CCCCOc1ccc(-c2nnn(CC(=O)c3c[nH]c4ccccc34)n2)cc1`, the AC50 entry was “inactive”. The same measure, in the same setting: the same measure for `Cc1cc(Cl)ccc1NC(=O)CN1CCC(C(O)(c2ccccc2)c2ccccc2)CC1`: 14.1 µM (active); for `COC(=O)[C@@]1(Cc2ccc(OC)cc2)[C@@H]2[C@@H](CC(=O)[C@H]2CC(=O)C(=O)N2CCCC2)CN1C(=O)c1ccccc1`: “inactive”.
